In the library only some 2.6% were active in any assay of this set; here they are far more common.
Cruzain inh noDet – blocks cruzain activity in detergent-free assay. purified cruzain, Z-FR-AMC fluorescence, no detergent. Potency, µM, without a hit: max response, negative = inhibition, usual class: inhibitors. 200,000 compounds, 2.3% hits. AID 1476;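 note: plate controls were enzyme without inhibitor for no effect and buffer without enzyme for full effect; nearly all actives have a fitted effect of over 40% in size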
Target sequence (P25779 123-467 limits assumed): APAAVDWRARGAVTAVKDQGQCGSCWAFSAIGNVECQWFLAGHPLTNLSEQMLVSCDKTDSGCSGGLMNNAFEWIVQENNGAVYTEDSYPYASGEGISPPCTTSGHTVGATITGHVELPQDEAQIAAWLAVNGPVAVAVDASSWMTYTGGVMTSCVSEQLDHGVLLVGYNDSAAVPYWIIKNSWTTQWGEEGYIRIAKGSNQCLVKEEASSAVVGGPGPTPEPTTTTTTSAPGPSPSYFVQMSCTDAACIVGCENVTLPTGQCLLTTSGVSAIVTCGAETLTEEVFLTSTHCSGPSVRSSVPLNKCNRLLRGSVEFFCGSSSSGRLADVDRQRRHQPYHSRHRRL
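Detergent-free condition (0.00005% Triton X-100) in acetate buffer pH 5.5 with DTT. 1.5 nM enzyme and compound were pre-mixed 15 min, then 2 uM Z-FR-AMC substrate added; reaction progress from fluorescence change between first and third reads (60 s).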
Cruzain inh Det – cruzain (T. cruzi) inhibition with detergent; purified cruzain, Z-FR-AMC fluorescence, 0.01% Triton; P25779; 200,000 compounds, 0.43% hits; Potency, µM, for the others: max response, negative = inhibition, usual class: inhibitors; AID 1478;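 note: plate controls were neutral wells for no effect and buffer without enzyme for full effect; nearly all actives have a fitted effect of over 40% in size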
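Detergent-containing arm of a paired screen for aggregation-based inhibition: 0.01% Triton X-100 present. Cruzain at 1.5 nM cleaved 2 uM Z-FR-AMC at pH 5.5 with 5 mM DTT; AMC fluorescence gain over 60 s measured activity.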
Papain inh – papain (Carica papaya) inhibition counter-screen | purified papain, Z-FR-AMC fluorescence cleavage | 410 compounds, 41% hits | shares compounds with Cruzain inh Det | Potency, µM, without a hit: max response, negative = inhibition, usual class: inhibitors | AID 2161;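 note: 0% = no-compound wells and -100% = no-enzyme wells; nearly all actives have a fitted effect of over 35% in size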
Numbers without * were called inactive. Calls come from the whole dose curve; as a rule, active = well fitted curve in the direction sought with a large enough effect; inconclusive = small, poorly fitted or top-dose-only effect, or another doubt; inactive = no such curve, though single readings can be large; an effect the other way counts as inactive or inconclusive. Potency is the fitted concentration of half-maximal effect.

For O=[N+]([O-])c1ccccc1S(=O)(=O)NCC1CCC(CNCC2CCc3ccccc3C2)CC1 (stereo not drawn) the results were Cruzain inh noDet -5%, Cruzain inh Det -3% and Papain inh 5%.
`CCCCNC(=O)C(CC)n1c(SCc2cccc(F)c2)nc2ccncc21` (stereo not drawn) gave Papain inh -10%.
For CCc1ccc2[nH]c(=O)c(CN(Cc3cccs3)Cc3nnnn3Cc3ccccc3)cc2c1 the results were Papain inh -16%.
`COc1ccc(OC)c(CNC(=O)c2ccc3c(c2)c(C)c(C)n3C)c1` gave Cruzain inh noDet inconclusive and Cruzain inh Det -2%.
Screening CCSc1ncc(Cl)c(C(=O)Nc2c(C(=O)Nc3ccc(Cl)cc3)oc3ccccc23)n1 returned Cruzain inh noDet -5% and Cruzain inh Det -2%.
Screening O=[N+]([O-])c1cc(S(=O)(=O)Nc2ccccc2)ccc1-n1nnc2ccccc21 returned Cruzain inh noDet inconclusive, Cruzain inh Det 11µM* and Papain inh -5%.
For COc1ccc(CCC(=O)NC2CC(=O)N(c3ccc(C)cc3)C2)cc1 (stereo not drawn) the results were Cruzain inh noDet 1% and Cruzain inh Det 0%.
For O=C(Cn1c(SCC(=O)Nc2ccc(F)cc2)nc2ccccc21)NCc1ccccc1Cl the results were Cruzain inh noDet -15% and Cruzain inh Det 2%.
Screening Nc1nonc1-c1nc2ccccc2n1Cc1ccccc1 returned Cruzain inh noDet -15% and Cruzain inh Det -7%.
Screening COCc1cc(=O)[nH]c(Nc2nc(C)c3cc(OC)ccc3n2)n1 returned Cruzain inh noDet 8% and Cruzain inh Det 0%.
COc1cccc(CSc2nc3n(n2)C(c2cccc(F)c2)C(C(=O)Nc2ccccc2C)=C(C)N3)c1 (stereo not drawn) was read as Cruzain inh noDet 4% and Cruzain inh Det 2%.
Screening CCOc1ccc(CCNC(=O)c2cn(C)c3ccc(S(=O)(=O)N4CCOCC4)cc3c2=O)cc1OCC returned Cruzain inh noDet 27% and Cruzain inh Det -6%.
For O=C(Nc1cc(-c2nc3ccccc3s2)ccc1Cl)c1ccc2c(c1)OCO2 the results were Cruzain inh noDet inconclusive and Cruzain inh Det 5%.
Screening COC(=O)c1sc(N2C(=O)c3oc4ccc(C)cc4c(=O)c3C2c2ccc(OC)cc2)nc1C (stereo not drawn) returned Cruzain inh noDet -3% and Cruzain inh Det -1%.
Screening Nc1nonc1C(=O)N/N=C/c1ccc(-c2cccc([N+](=O)[O-])c2)o1 returned Cruzain inh noDet -16% and Cruzain inh Det -11%.
Screening Clc1ccc2[nH]c3c(NCCCN4CCOCC4)ncnc3c2c1 returned Cruzain inh noDet 13µM*, Cruzain inh Det 16µM* and Papain inh 4%.
For CCOC(=O)c1c(NC(=S)Nc2ccccc2)sc2c1CCCCC2 the results were Cruzain inh noDet -15% and Cruzain inh Det -5%.
Cc1ccc(NS(=O)(=O)c2ccc3[nH]c4c(c3c2)CCCCCC4)cc1 was read as Cruzain inh noDet -25% and Cruzain inh Det -6%.
Screening CCOc1ccccc1CNC(=O)C1CCN(S(=O)(=O)c2c(C)noc2/C=C/c2ccc(C)cc2)CC1 returned Cruzain inh noDet -12% and Cruzain inh Det 1%.
`COc1ccc(CCNC(=O)c2cc(Sc3cccc(Cl)c3)nc3ccccc23)cc1OC` gave Cruzain inh noDet inconclusive and Cruzain inh Det 0%.
Screening COc1cccc([C@@H]2Oc3ccc(Br)cc3C(=O)[C@H]2OC(=O)NS(=O)(=O)c2ccc(C)cc2)c1 returned Cruzain inh noDet -11% and Cruzain inh Det 1%.
Cc1nn(-c2ccc3nnc(C)n3n2)c(C)c1CCC(=O)Nc1ccc(OC(F)(F)F)cc1 was read as Cruzain inh noDet -7% and Cruzain inh Det -1%.
`O=C(NCCCO)c1ccc2nc(-c3ccco3)c(-c3ccco3)nc2c1` gave Papain inh 28µM*.
`CCCCOc1ccc(-c2cc3c(=O)n(CC(=O)Nc4ccc(Cl)cc4Cl)ccn3n2)cc1` gave Cruzain inh noDet -14% and Cruzain inh Det 8%.
COc1cccc(CNC(=O)c2sc3nc(C)cc(C)c3c2-n2cccc2)c1OC was read as Cruzain inh noDet 1% and Cruzain inh Det -2%.
Clc1ccc(-c2nn3c(-c4cc(-c5ccccc5)n[nH]4)nnc3s2)cc1 was read as Papain inh 7%.
`O=C(Nc1ccc(F)cc1)Nc1ccc(Cl)cn1` gave Cruzain inh noDet -18% and Cruzain inh Det 2%.
Screening O=C(CNC(=O)c1ccccc1)N[C@@H](C(=O)Nc1cc(C(F)(F)F)ccc1Cl)c1ccccc1 returned Papain inh -10%.
`N#Cc1nc(N2CCCCC2)nc(N(c2ccccc2)c2ccccc2)n1` gave Papain inh 2.8µM*.
For Cn1c(=O)nc2n(Cc3ccccc3)c3ccccc3cc-2c1=O the results were Cruzain inh noDet -9% and Cruzain inh Det inconclusive.
For CC(=O)[C@]1(O)CCC2C3CC(C)C4=CC(=O)C=CC4(C)[C@@]3(F)C(O)C[C@]21C (stereo partly drawn) the results were Cruzain inh noDet -1% and Cruzain inh Det 5%.
`Cc1cc(C)cc(NC(=O)CN2C(=O)CSc3ccc(S(=O)(=O)N(C)C)cc32)c1` gave Cruzain inh noDet -24% and Cruzain inh Det -1%.
For C(/Oc1ccccc1)=C1\Nn2c(nnc2-c2cc(-c3ccccc3)n[nH]2)S1 the results were Papain inh 11%.
CC(C)(C)c1ccc(OCCn2c(CCNC(=O)C3CCCCC3)nc3ccccc32)cc1 was read as Papain inh -20%.
CNc1oc(Cc2ccccc2)nc1S(=O)(=O)c1ccc(Cl)cc1 was read as Cruzain inh noDet 10µM*, Cruzain inh Det 10µM* and Papain inh -12%.
For CCOC(=O)c1c(NC(=O)CSc2ncnc3ccccc23)sc(C(C)=O)c1C the results were Cruzain inh noDet inconclusive and Cruzain inh Det -3%.
For Cc1cc(NC(=O)CSc2nc3ccccc3c(=O)n2-c2ccccc2)no1 the results were Cruzain inh noDet -11% and Cruzain inh Det 11%.
`COC(=O)CSc1nc2ccc(NC(=O)CSc3nnnn3Cc3ccccc3)cc2s1` gave Cruzain inh noDet 7% and Cruzain inh Det -11%.
For COc1ccc(-c2cc(-c3ccccc3)c(C#N)c(SCC(O)CS(=O)(=O)Cc3ccc(Cl)cc3)n2)cc1 (stereo not drawn) the results were Cruzain inh noDet inconclusive and Cruzain inh Det 7%.
`CCCS(=O)(=O)c1nc(S(=O)(=O)c2ccc(C)cc2)c(NCCCOC(C)C)s1` gave Cruzain inh noDet inconclusive and Cruzain inh Det -7%.
COc1ccc(-c2cc(C(=O)Nc3c(C)nn(Cc4ccccc4C)c3C)no2)cc1 was read as Cruzain inh noDet -8% and Cruzain inh Det -1%.
`O=C(COc1ccccc1)NCCc1csc(-c2ccc(Cl)cc2)n1` gave Cruzain inh noDet inconclusive and Cruzain inh Det -12%.
`COc1ccc(OC)c(N2Cc3ccccc3C2)c1` gave Cruzain inh noDet inconclusive and Cruzain inh Det 3%.
`CCOC(=O)c1cnc2ccc(OC)cc2c1NCCc1ccccc1` gave Cruzain inh noDet -1% and Cruzain inh Det -13%.
Screening COc1ccc(/C=C/C(=O)Nc2ccc(-n3nncc3-c3ccccc3)cc2)cc1OC returned Cruzain inh noDet 16µM*, Cruzain inh Det 3.2µM* and Papain inh -14%.
`CCNC(=O)c1ccc2nc(-c3ccccc3)c(-c3ccccc3)nc2c1` gave Papain inh -14%.
Screening O=C(CN1C(=O)COc2ccc(S(=O)(=O)N3CCCCCC3)cc21)NCc1ccc(Cl)cc1 returned Cruzain inh noDet 1% and Cruzain inh Det 1%.
